We go through 47 compounds from PubChem BioAssay AID892 (National Center for Advancing Translational Sciences (NCATS), 2007).

The structures appear in SMILES notation. The whole screen tested about 75,000 compounds, of which about 20 (0.03%) were called active. Only a sample is shown. Values without a mark were called inactive. The call rests on the fitted dose curve; in most records, active means well fitted inhibition curve with a large enough effect; inconclusive means small, poorly fitted or top-dose-only effect; inactive means no such curve, though single readings can be large or run the other way. Square brackets hold non-standard residues; d marks the D form. Peptide text beside a SMILES is read from it. ξ: configuration not given here. ξV = CC(C)C(N)C(=O)O
On the % scale 0 is the no-effect control and ±100 the full control effect.

Sequence of Breast cancer type 1 susceptibility protein (Homo sapiens) (P38398 whole entry, looked up): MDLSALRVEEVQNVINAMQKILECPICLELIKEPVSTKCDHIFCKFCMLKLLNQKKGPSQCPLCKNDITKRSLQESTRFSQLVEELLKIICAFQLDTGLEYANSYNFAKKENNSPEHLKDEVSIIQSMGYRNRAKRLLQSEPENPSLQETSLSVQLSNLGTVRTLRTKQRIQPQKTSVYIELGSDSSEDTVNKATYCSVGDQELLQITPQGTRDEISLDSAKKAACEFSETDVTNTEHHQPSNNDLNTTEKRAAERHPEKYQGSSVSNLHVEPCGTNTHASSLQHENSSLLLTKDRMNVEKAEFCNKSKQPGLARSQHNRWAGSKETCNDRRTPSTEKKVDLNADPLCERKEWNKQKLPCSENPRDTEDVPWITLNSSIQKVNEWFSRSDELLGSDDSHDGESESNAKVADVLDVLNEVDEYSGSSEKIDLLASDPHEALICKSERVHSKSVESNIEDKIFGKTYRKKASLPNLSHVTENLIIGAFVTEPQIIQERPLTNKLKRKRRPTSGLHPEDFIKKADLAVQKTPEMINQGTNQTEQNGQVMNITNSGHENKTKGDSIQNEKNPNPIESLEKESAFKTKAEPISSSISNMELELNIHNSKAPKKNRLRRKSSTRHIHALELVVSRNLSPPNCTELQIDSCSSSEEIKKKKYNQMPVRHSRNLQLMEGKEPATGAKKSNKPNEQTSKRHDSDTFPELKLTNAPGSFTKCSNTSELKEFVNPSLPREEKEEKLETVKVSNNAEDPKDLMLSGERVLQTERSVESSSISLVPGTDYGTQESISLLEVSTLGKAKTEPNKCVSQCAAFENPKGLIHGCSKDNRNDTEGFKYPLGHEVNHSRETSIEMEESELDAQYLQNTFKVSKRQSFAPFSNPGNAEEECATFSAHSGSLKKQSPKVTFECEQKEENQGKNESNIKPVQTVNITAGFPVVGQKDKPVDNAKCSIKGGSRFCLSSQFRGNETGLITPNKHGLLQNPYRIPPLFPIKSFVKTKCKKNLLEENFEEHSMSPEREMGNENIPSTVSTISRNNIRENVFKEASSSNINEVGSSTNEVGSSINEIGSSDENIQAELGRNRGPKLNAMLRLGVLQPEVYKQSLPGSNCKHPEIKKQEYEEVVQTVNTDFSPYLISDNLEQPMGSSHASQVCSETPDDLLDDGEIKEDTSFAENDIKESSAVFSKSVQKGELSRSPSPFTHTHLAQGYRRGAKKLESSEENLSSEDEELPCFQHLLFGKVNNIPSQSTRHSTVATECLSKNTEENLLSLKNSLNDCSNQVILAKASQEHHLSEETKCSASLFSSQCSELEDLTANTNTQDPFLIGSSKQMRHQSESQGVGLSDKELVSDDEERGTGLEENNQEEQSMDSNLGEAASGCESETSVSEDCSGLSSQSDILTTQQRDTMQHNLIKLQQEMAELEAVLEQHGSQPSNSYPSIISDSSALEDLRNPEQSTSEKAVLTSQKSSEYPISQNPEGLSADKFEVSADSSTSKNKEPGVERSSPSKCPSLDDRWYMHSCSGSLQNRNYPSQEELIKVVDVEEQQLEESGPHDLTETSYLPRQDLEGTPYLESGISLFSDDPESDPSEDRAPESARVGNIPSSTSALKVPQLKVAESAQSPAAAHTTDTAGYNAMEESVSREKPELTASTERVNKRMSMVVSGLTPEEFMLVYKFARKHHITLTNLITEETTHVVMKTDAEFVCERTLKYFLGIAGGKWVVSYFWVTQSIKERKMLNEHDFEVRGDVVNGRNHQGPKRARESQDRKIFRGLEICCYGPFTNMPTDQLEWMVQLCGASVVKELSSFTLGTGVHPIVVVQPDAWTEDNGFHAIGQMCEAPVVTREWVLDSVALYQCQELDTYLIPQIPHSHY

The target in the assay is Breast cancer type 1 susceptibility protein (Homo sapiens) (UniProt P38398). As to the kind of experiment: qHTS Assay for Inhibitors of BRCT-Phosphoprotein Interaction (Red Fluorophore). Particulars: BRCT-phosphopeptide binding, red fluorescence polarization; series mostly up to 76.9 µM; activity change, negative = inhibition: at the top concentration. The method, then:
NIH Molecular Libraries Screening Centers Network [MLSCN]
NIH Chemical Genomics Center [NCGC]
PI Name: Natarajan, Amarnath; University of Texas
A complex of BRCT (C-terminal portion of BRCA1, MW ~35 kDa, His-tagged) and fluorescently labeled pBACH1 phosphorylated 10 aa peptide fragment of BACH1, a helicase implicated in DNA repair, is incubated with library members. Inhibitors of BRCT-pBACH1 binding are detected by a decrease in the fluorescence polarization (FP) of the fluorophore. In order to minimize the effect of fluorescence artifacts and to increase the overall robustness of the screen, the compound library members were incubated in separate reactions with rhodamine-labeled probe-protein complexes. Protein and labeled probes were supplied by Dr. Amarnath Natarajan, Department of Pharmacology and Toxicology, University of Texas Medical Branch Galveston, TX.
Assay Buffer: 16mM Na2HPO4, 4 mM NaH2PO4, 150 mM NaCl, 1 mM EDTA, 1 mM DTT, 0.02% NaN3, and 0.01% Tween 20 at pH 7.3.
Assay Controls: 100 nM TAMRA labeled decapeptide dispensed into columns 3 and 4 to generate negative control (full inhibition of
binding, -100 % activity). 100 nM labeled decapeptide/100 nM protein in columns 1, 2, 5 - 48. Titration of unlabeled decapeptide control (from 10 mM, then 1:2 dilution in duplicate) pin-transferred to column 2, rows 1 to 16. Column 1 is neutral.
Three uL of reagents were dispensed to 1536-well Greiner black solid-bottom plates. Compounds and controls (23 nL) were transferred via Kalypsys PinTool. The plates were incubated for 12 min at room temperature, and then read on ViewLux (Perkin-Elmer) High-throughput CCD imager using BODIPY for the rhodamine-labeled decapeptide probe polarization filter sets. During dispense, reagent bottles were kept submerged into 4 deg C water bath and all liquid lines were covered with aluminum foil to minimize probe and protein degradation. All screening operations were performed on a Kalypsys robotic system (Kalypsys, Inc., San Diego, CA) containing one RX-130 and two RX-90 anthropomorphic robotic arms. The timing and order of assay plates passing through the screening system were adjusted such that each compound library plate was assayed against the fluorescein- and rhodamine-labeled assay systems at immediately adjacent time points.
In general terms: Quantitative high-throughput screening tests each substance at several concentrations.
With `CCS(=O)(=O)N1CCN(C(=O)c2cccs2)CC1`, the “activity change, negative = inhibition” value was -0.859% (inactive).

Turning to `Cc1nc2cnc(Nc3ccccc3)nc2n(Cc2ccc(F)cc2)c1=O`, the “activity change, negative = inhibition” value was 2.61% (inactive).

`CCCCC[C@H](O)CCCC(=O)O`: the “activity change, negative = inhibition” value is 1.58% (inactive).

In the case of `COc1ccc(-c2cc(C(F)(F)F)nc(SCCC(=O)NCc3ccco3)n2)cc1`, the “activity change, negative = inhibition” value is -0.281% (inactive).

In the case of `CCn1cc(C(=O)NCC2COc3ccccc3O2)c2cc(OC)c(OC)cc2c1=O` (configuration not stated), the “activity change, negative = inhibition” value was -0.433% (inactive).

As to `CC(=O)NC(C(=O)NCC(N)=O)C(C)C` (configuration not stated) (Ac-[ξV]-Gly-NH2), the “activity change, negative = inhibition” value is 0.622% (inactive).

For `CN1CCCC1CCO[C@@](C)(c1ccccc1)c1ccc(Cl)cc1` (some centres not stated), the “activity change, negative = inhibition” value is 1.2% (inactive).

Turning to `Nc1ccccc1N`, the “activity change, negative = inhibition” value was 0.594% (inactive).

Consider `COC(=O)[C@@H]1C[C@H]2CC[C@H](O)C[C@H]2N1Cc1ccc(N2CCN(C)CC2)cc1`, for which the “activity change, negative = inhibition” value was -0.952% (inactive).

Regarding `O=C(O)c1cccc(S(=O)(=O)NCCO)c1`, the activity change, negative = inhibition is 1.54% [at 15.4 µM].

In the case of `CCCN1[C@H](C(=O)OC)C[C@@]2(O)[C@@H](O)[C@@H](O)[C@@H](O)C[C@@H]12`, the “activity change, negative = inhibition” value was 0.469% (inactive).

Regarding `CCOC(=O)c1sc(NC(=S)n2cc(C)cn2)c(C(=O)OCC)c1C`, the “activity change, negative = inhibition” value is -1.09% (inactive).

`CCc1nc(C)cn1S(=O)(=O)c1cc(OC)c(C)cc1C`: the “activity change, negative = inhibition” value is 0.696% (inactive).

Take `COc1ccc(CN2C(=O)CN=C2Nc2ccc(C)cc2C)cc1`: the “activity change, negative = inhibition” value was 0.673% (inactive).

Consider `COc1ccc2c(c1OC)C(=O)N(c1ncn[nH]1)C2`, for which the “activity change, negative = inhibition” value is -2.61% (inactive).

Take `C=CCn1c(COc2ccccc2)nnc1SCC(=O)NCC(=O)OCC`: the “activity change, negative = inhibition” value was 0.0764% (inactive).

With `Clc1ccc(C2[C@H]3CN(CC4CCCCC4)[C@H](c4ccccc4)C34CC2(c2cccnc2)C4)cn1` (some centres not stated), the “activity change, negative = inhibition” value was 0.586% (inactive).

Turning to `COCC(=O)N1CCC2(CCCN(c3ccccc3)C2)CC1`, the “activity change, negative = inhibition” value is -0.355% (inactive).

On to `Cc1cccc(Cn2c(SCCO)nc3c2c(=O)n(C)c(=O)n3C)c1`, for which the “activity change, negative = inhibition” value is -1.18% (inactive).

Consider `CS(=O)(=O)N(CC(=O)N1CCOCC1)c1ccc2c3c(cccc13)CC2`, for which the “activity change, negative = inhibition” value is 0.749% (inactive).

Take `Cc1cc(C)nc(SCc2nnc(SCC(=O)Nc3ncc(C)s3)n2Cc2ccco2)n1`: the “activity change, negative = inhibition” value was -0.299% (inactive).

Consider `CCOc1ccc(CNC(=O)C2CC(=O)N(C3CCCC3)C2)cc1OC` (configuration not stated), for which the “activity change, negative = inhibition” value was 1.07% (inactive).

For the compound `O=C(Nc1cccc(F)c1)c1ccc(S(=O)(=O)N2CCCC2)cc1`, the “activity change, negative = inhibition” value was 1.38% (inactive).

For the compound `COc1ccc(-c2cc(C(F)(F)F)n3nc(C(=O)N4CCOCC4)c(Cl)c3n2)cc1`, the “activity change, negative = inhibition” value was -0.981% (inactive).

In the case of `O=C(OCC(O)C(O)COC(=O)c1ccccc1)c1ccccc1` (configuration not stated), the “activity change, negative = inhibition” value was -0.448% (inactive).

Turning to `O=C(c1cnn2ccccc12)N1CCc2ccccc21`, the “activity change, negative = inhibition” value was -0.328% (inactive).

Consider `CCCNS(=O)(=O)c1ccc2c(c1)CCCN2C(C)=O`, for which the “activity change, negative = inhibition” value is 0.548% (inactive).

Turning to `CC1Cc2ccccc2N1C(=O)Cn1cnc2ccccc2c1=O` (configuration not stated), the “activity change, negative = inhibition” value was 0.0211% (inactive).

On to `COC(=O)COc1ccc(S(=O)(=O)Nc2ccc(NC(C)=O)cc2)cc1`, for which the “activity change, negative = inhibition” value is -0.143% (inactive).

Consider `O=C1CCC(C(=O)Nc2ccc(OC(F)F)cc2)N1` (configuration not stated), for which the “activity change, negative = inhibition” value is -0.0225% (inactive).

For the compound `CCOC(=O)N1CCN(C(=O)c2cc3c(-c4ccc(Cl)cc4)nn(C)c3s2)CC1`, the “activity change, negative = inhibition” value is 0.778% (inactive).

`O=C1c2cccnc2C(=O)N1Cc1cccs1`: the “activity change, negative = inhibition” value was 0.534% (inactive).

In the case of `Nc1nc(N)c2[nH]c(CNc3ccc(C(=O)O)cc3)nc2n1`, the activity change, negative = inhibition was 1.19% [at 15.4 µM].

Turning to `O=C(O)[C@@H]1[C@@H](C(=O)O)[C@]23C[C@@]2(C(=O)O)[C@]2(C(=O)O)CCC3=C3CCCC312`, the activity change, negative = inhibition is 1.09% [at 15.4 µM].

`CC(=O)Nc1ccc(S(=O)(=O)N2CCN(CCCOc3cc(C)ccc3C)CC2)cc1`: the “activity change, negative = inhibition” value is -0.555% (inactive).

On to `O=C(CSc1nc2[nH]ncc2c(=O)n1-c1ccccc1)N1CCCc2ccccc21`, for which the “activity change, negative = inhibition” value is 12.7% (inactive).

Turning to `CC(C)CNC(=O)C1CCCN(S(=O)(=O)c2ccc(-n3cnnn3)cc2)C1` (configuration not stated), the “activity change, negative = inhibition” value is 1.01% (inactive).

Turning to `Cn1c(N)c(C(=O)COC(=O)c2cc(C(F)(F)F)nc3c(C(F)(F)F)cccc23)c(=O)n(C)c1=O`, the “activity change, negative = inhibition” value was -2.05% (inactive).

As to `CCCC1CC(C)(C(=O)Cn2[nH]c(=O)ccc2=O)OC1=O` (configuration not stated), the “activity change, negative = inhibition” value was -1.89% (inactive).

Consider `C[C@@H]1O[C@@H](OC[C@H]2O[C@@H](Oc3c(-c4cccc(O)c4O)oc4cc(O)cc(O)c4c3=O)[C@H](O)[C@@H](O)[C@@H]2O)[C@H](O)[C@H](O)[C@H]1O`, for which the “activity change, negative = inhibition” value is 0.502% (inactive).

As to `CCOC(=O)C1CCCCN1Cc1ccc(OC)c(OC)c1OC` (configuration not stated), the “activity change, negative = inhibition” value is -0.0383% (inactive).

`O=C(Nc1c(-c2ccccc2)nc2c(Br)cc(Br)cn12)c1ccco1`: the “activity change, negative = inhibition” value was -1.98% (inactive).

On to `Cc1ccc(S(=O)(=O)N2CCN(C(=O)CCC(=O)NC3CCCc4ccccc43)CC2)cc1` (configuration not stated), for which the “activity change, negative = inhibition” value is 1.14% (inactive).

Take `C[C@@H]1C[C@H]2[C@@H]3C[C@H](F)C4=CC(=O)C=C[C@@]4(C)[C@]3(F)[C@H](O)C[C@]2(C)[C@@]1(O)C(=O)CO`: the “activity change, negative = inhibition” value was -0.634% [at 34.4 µM] (inactive).

`Cc1oc(CC(C)C)c(CN2CCCC2)c1C(=O)O`: the “activity change, negative = inhibition” value is -0.0692% (inactive).

On to `Fc1ccc(OCc2nn3c(Cn4nnc5ccccc54)nnc3s2)cc1`, for which the “activity change, negative = inhibition” value was -0.165% (inactive).

`COc1ccc(OC)c(NC(=O)CCN2CCC(C)CC2)c1`: the “activity change, negative = inhibition” value is -1.49% (inactive).
